Screening data as filed in PubChem BioAssay.
Sampled rows, rich in hits. Any-hit rate of the full collection: about 9.4%.
Pf growth 96h: inhibits malaria parasite growth, 96 h; AID 504834; Potency, µM (series often up to 28.7 µM), hits mostly inhibitors; P. falciparum luciferase reporter growth, 96 h; 320,000 tested, 6.9% active
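Parasite growth measured via integrated firefly luciferase reporter in P. falciparum. Infected erythrocytes at 2% hematocrit, 0.05% parasitemia final were treated 96 hours at 37 C under 5% CO2, and luminescence was read.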
AMA1 RON2 block: AMA1-RON2 (P. falciparum) interaction inhibition. AID 720542. Potency, µM (doses to about 58.2 µM), usual class: inhibitors. 360,000 tested, 0.2% active. AlphaScreen AMA1-biotinylated RON2 peptide binding; also: nearly all actives have a fitted effect of over 45% in size
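AMA1 (3D7) with his tag at 25 nM final met compounds first, then biotinylated RON2 peptide at 25 nM; detection used donor plus acceptor beads, 10 µg/mL apiece, read by AlphaScreen after 30 min at room temperature.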
SARS PLP yeast: inhibitors of SARS-CoV papain-like protease in yeast; AID 485353; Potency, µM (top dose mostly 32.9 µM), usual class: activators; 330,000 tested, 0.19% active; S. cerevisiae expressing SARS-CoV PLpro, growth rescue; calls by dose curve; also: nearly all actives have a fitted effect of over 55% in size
Pf growth 48h: inhibits P. falciparum growth in the first generation, 48 h; P. falciparum luciferase growth in erythrocytes, 48 h; Potency, µM (titrated, usually from 28.7 µM), hits mostly inhibitors; 310,000 tested, 5.9% active
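Growth was read as firefly luciferase luminescence after a 48 h, 37 C, 5% CO2 exposure of compounds to reporter-bearing P. falciparum cultures (0.1% parasitemia, 2% hematocrit final) in Albumax-supplemented RPMI 1640.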
A number is an active result; n = inactive; u = inconclusive; x = no result given; [ ] = another dose, or the depositor's remark. Unless noted, calls follow the shape of the dose curve; as a rule, active = well fitted curve in the direction sought with a large enough effect; inconclusive = small, poorly fitted or top-dose-only effect, or another doubt; inactive = no such curve, though single readings can be large; an effect the other way counts as inactive or inconclusive.

SMILES	Pf growth 96h	AMA1 RON2 block	SARS PLP yeast	Pf growth 48h
CN(Cc1ccccc1)c1ncnc2ccc(Br)cc12	n	n	n	u
N#C/C(=C\c1ccccc1[N+](=O)[O-])C(=O)NCc1ccccc1	u	n	n	15µM
O=C(CC1Sc2ncnn2C1=O)Nc1ccc(Br)cc1 (centres undefined)	10µM	n	n	n
O=C(Cn1c2ccccc2c2nc3n(c(=O)c21)CCS3)N1CCCC1	n	n	n	n
CC(C)(C)C(=O)NCC12C=CC(O1)C1C(=O)N(c3ccccc3)C(=O)C12 (centres undefined)	2.1µM	n	n	n
Cc1ccsc1CN(C)C(=O)CN1C(=O)NC(c2ccccc2)(c2ccccc2)C1=O	9.3µM	n	n	13µM
CCN1CCN(c2ccc(S(=O)(=O)N3CCCCC3)cc2NC(=O)c2ccc([N+](=O)[O-])s2)CC1	1.65µM	n	n	4.65µM
O=C1c2cccc(Sc3ccccc3)c2C(=O)c2c(Sc3ccccc3)cccc21	u	u	n	13µM
C=CCNC(=S)NNC(=O)c1cc(O)ccc1O	4.65µM	n	n	n
CC1(Cc2ccccc2OC(F)(F)F)C(=O)Nc2c(Cl)ccc(Cl)c21 (centres undefined)	x	n	x	x
COc1ccc(Cl)cc1S(=O)(=O)Nc1noc2ccccc12	n	n	n	n
CC1CCCN(S(=O)(=O)c2ccc(NC(=O)C3CCN(C(=O)C(C)(C)C)CC3)cc2)C1 (centres undefined)	6.6µM	n	n	5.2µM
Cc1ccc(S(=O)(=O)N2CCOCC2)cc1C(=O)NC1CCCCC1	n	n	n	u
CCOc1cc2c(cc1/C=C/C(=O)O)OC(C)C2 (centres undefined)	n	n	n	n
CC(C)c1cc(C(=O)NC2CCCc3c2cnn3-c2ccccc2F)no1 (centres undefined)	n	n	n	n
Cc1ccc(C(=O)O)cc1S(=O)(=O)N1CCOCC1	8.3µM	n	n	n
NC(=O)c1nsc(C(=O)N(c2ccc3c(c2)OCO3)C(C(=O)NCC2CCCO2)c2ccc(F)cc2)c1N (centres undefined)	n	n	n	u
O=C1NC(=O)C2(Cc3c(nc4ccccn4c3=O)N3CCCCCC32)C(=O)N1Cc1ccccc1 (centres undefined)	5.22µM	n	n	u
Cc1cccc(-n2c(SCC(=O)c3c(N)n(C4CC4)c(=O)[nH]c3=O)nnc2N2CCOCC2)c1	5.2µM	n	n	u
COc1ccc(S(=O)(=O)n2ccc(-c3ccc4c(c3)CCC(C)(C)O4)n2)cc1	9.28µM	n	n	10.4µM
O=[N+]([O-])c1cccc(C(=Nc2ccccc2Cl)NO)c1	n	n	n	n
CN(C(=O)CSc1cn(CC(=O)N2CCOCC2)c2ccccc12)c1ccccc1	u	n	n	n
N#C/C(=C(/O)CN1CCN(c2ccccc2F)CC1)c1nc(-c2ccccc2)cs1	n	n	n	n
COc1ccccc1Nc1c2c(nc3ccccc13)CCC2	u	n	n	8.28µM
C[C@@H](NCCCc1cccc(C(F)(F)F)c1)c1cccc2ccccc12	12µM	x	x	7.6µM
SMILES	Pf growth 96h	AMA1 RON2 block	SARS PLP yeast	Pf growth 48h
Cc1ccc2c(c1)N(CC(=O)N1CCCc3ccccc31)C(=O)CO2	u	n	n	n
CC(=O)N1CCN(C(=O)c2cc3c(s2)CCC(C)C3)CC1 (centres undefined)	n	n	n	n
CC(C)(C)OC(=O)NCCCCCNC(=O)c1[nH]cnc1C(=O)N[C@@H](CCCCNC(=O)OC(C)(C)C)C(=O)OC(C)(C)C	n	n	n	9.3µM
CC(C)(C)c1ccc(C(=O)Nc2nnc(C3=COCCO3)o2)cc1	9.3µM	n	n	15µM
COCCN(C(=O)Cn1nnc2ccccc21)C(C(=O)NC1CCCCC1)c1ccc(OC)cc1OC (centres undefined)	u	n	n	u
COc1ccccc1NC(=S)N1C2CCC1CC(NC(=O)NC13CC4CC(CC(C4)C1)C3)C2 (centres undefined)	4.7µM	n	n	u
Cc1noc(C)c1COc1ccccc1C(=O)NCCc1ccccc1	u	n	n	u
CC(=O)Nc1nc2c(C)cc(NC(=O)C3CCCCC3)cc2s1	n	n	n	n
Cc1cc(=O)[nH]c(SCC(=O)N2CCN(C(c3ccccc3)c3ccccc3)CC2)n1	n	n	n	13.1µM
CCC(C)Sc1nc2c(c(=O)[nH]1)C(c1cccs1)C1=C(CCCC1=O)N2 (centres undefined)	u	n	n	u
CCOC(=O)N1CCC(N2CC34C=CC(O3)C(C(=O)Nc3ccc(F)cc3)C4C2=O)CC1 (centres undefined)	14.7µM	n	n	x
CC(=O)c1nc2ccccc2n1S(=O)(=O)c1ccc(Cl)cc1	11.7µM	n	n	n
Cc1cc(N)c2ccccc2[n+]1CCCCCCCCCC[n+]1c(C)cc(N)c2ccccc21	n	x	x	0.18µM
CC(=O)c1cccc(NC(=S)N2CCN(S(=O)(=O)c3ccc(F)cc3)CC2)c1	u	n	n	u
N#C/C(=C\C=C\c1ccccc1[N+](=O)[O-])C(=O)NCc1ccccc1	1.9µM	n	n	3.7µM
CC(C)NC(=O)CSc1nc2ccccc2n1CC(=O)N(C(C)C)C(C)C	4.1µM	n	n	n
S=c1[nH]cc(-c2ccccc2)n1-c1cccc(Cl)c1	n	n	n	n
O=C(O)Cn1c(=O)cnc2ccccc21	x	n	n	n
CCOn1c(=O)c(-c2ccccc2)[n+]([O-])c2ccccc21	n	n	n	x
O=C(CCc1nc(-c2ccccc2Cl)no1)NCCc1ccccc1	n	n	n	n
COc1ccc(-c2csc(NC(=S)NC(=O)c3ccc(S(=O)(=O)N(C)C)cc3)n2)cc1OC	u	n	n	13µM
CN(C)c1ccc(-c2ccnc3c2CC(C)(C(=O)Nc2cccc(N(C)C)c2)O3)cc1 (centres undefined)	x	18µM	x	x
O=C(NCC(=O)N(c1cccnc1)C(C(=O)NC1CCCC1)c1cccs1)c1cccs1 (centres undefined)	11.7µM	n	n	n
O=C(Nc1ccc2nc(-c3ccccc3)[nH]c2c1)c1ccco1	n	n	n	u
Cc1c(C(=O)Nc2ccc(F)c(F)c2)oc2ccc(S(=O)(=O)N3CCCCC3)cc12	x	n	n	13.1µM
SMILES	Pf growth 96h	AMA1 RON2 block	SARS PLP yeast	Pf growth 48h
COc1ccccc1OCCNC(=O)c1cccc(S(=O)(=O)N2CCN(C)CC2)c1	u	n	n	n
CN(C)C/C=C(/c1ccc(Br)cc1)c1cccnc1	15µM	n	x	12µM
O=C(CN1C(=O)c2ccccc2C1=O)Nc1sc2c(c1C(=O)NCc1ccco1)CCCC2	n	n	n	n
Nc1c(C(=O)N2CCOCC2)sc2nc(N3CCOCC3)c3c(c12)CCCC3	n	n	n	u
CCOc1ccccc1N1CCN(C(=O)CCCN2C(=O)c3cccc4cccc(c34)C2=O)CC1	9.28µM	n	n	u
COc1ccc(Cl)cc1NC(=O)c1noc(C)c1[N+](=O)[O-]	n	n	u	n
O=C(C1CC1)N1CCc2cc(Br)cc(S(=O)(=O)N3CCCCCC3)c21	x	n	n	1.7µM
Cc1ccc2sc(N3CCN(C(=O)c4ccc([N+](=O)[O-])o4)CC3)nc2c1C	0.74µM	n	n	0.37µM
CNC(=S)N=Nc1c(O)[nH]c2ccc(C(C)C)cc12	6.57µM	n	n	u
C/C=C(\C)C(=O)NCCN1C2=NC[C@H](C)N2C[C@@H]1Cc1ccc(OC)cc1	n	n	n	n
O=C(Nc1ccccc1-c1nnc(SCc2ccc(Cl)cc2)o1)c1ccccc1	n	n	n	13µM
CCCN1CN(Cc2ccccc2)CNC1=S	u	n	11µM	n
COc1ccccc1Oc1ccc(S(=O)(=O)NCc2ccccn2)cc1	10.4µM	n	n	n
